Laboratory results reported in PMC4552634, “A New Set of Chemical Starting Points with Plasmodium falciparum Transmission-Blocking Potential for Antimalarial Drug Discovery” (PLoS ONE, 2015).
In all, about 13,000 compounds went through this assay and about 3,200 (25%) showed an effect of 50% or more. This is one part of the list.

System: P. falciparum stage V gametocytes
Parameters: BacTiter-Glo ATP luminescence viability of purified stage V gametocytes in 384-well plates, per cent inhibition versus DMSO
Settings: 48 h, 5 µM; inhibitor

SMILES	% Inhibition [%]
CCOC(=O)c1cn(CC)c2cc(N(C)CCc3ccc(OC)c(OC)c3)c(F)cc2c1=O [TCMDC-124159]	16.46
Cc1cccc(Cl)c1S(=O)(=O)Nc1cccc(CCN2CCC(N3CCCCC3)CC2)c1 [TCMDC-134063]	18.66
Cc1ccc(S(=O)(=O)N(C)c2ccccc2C(=O)Nc2ccccc2Oc2ccccc2)cc1 [TCMDC-125068]	52.2
C[C@H](Cc1ccc(Oc2ccc(C[C@@H](C)NC[C@H](O)c3cccc(Cl)c3)cc2)cc1)NC[C@H](O)c1cccc(Cl)c1 [TCMDC-131560]	108
Cc1ccc(NCc2cccc(F)c2)cc1S(=O)(=O)N[C@@H]1CCN(C#N)C1 [TCMDC-134125]	-7.553
CSc1c(CNCCCNc2cc(=O)c3ccccc3[nH]2)[nH]c2ccccc12 [TCMDC-140648]	-17.76
Cn1nccc1C(=O)NCCNCc1cccc(-c2csc(-c3nc4ccccc4[nH]3)c2)c1 [TCMDC-133002]	-62.03
CC1(C)CCNc2cc(NC(=O)c3ccc(-c4ncccc4C(F)(F)F)cc3)ccc21 [TCMDC-133353]	8.36
CC1CCCC(NCc2c(O)ccc3ccccc23)C1 (stereo not drawn) [TCMDC-137601]	28.2
Oc1cccc(CCNCCCCCCNCCc2ccc(Cl)cc2)c1 [TCMDC-131285]	116.7
CC(C)CNCc1ccc(-c2ccc(CN(CCCN3CCN(C)CC3)C(=O)/C=C/c3ccccc3)cc2)cc1 [TCMDC-140546]	104.5
c1cnc2ccc(NCc3ccc(-c4ccc(CNC5CCCC5)cc4)cc3)cc2c1 [TCMDC-140727]	45.47
COc1ccc(NC(=O)Nc2nc(-c3ccc(Cl)c(C)c3)cs2)cc1N1CCN(C)CC1 [TCMDC-139155]	8.522
CC(C)C[C@H](NC(=O)c1cc2cc(OCCN3CCNCC3)ccc2o1)C(=O)NC1CC[C@@H](C)N(C(=O)Nc2ccc(Cl)cc2)CC1=O (stereo partly drawn) [TCMDC-133539]	8.489
CC(Cc1ccc(CNC(=O)c2ccc(CC(C)NCCc3cccc(Cl)c3)cc2)cc1)NCCc1cccc(Cl)c1 (stereo not drawn) [TCMDC-139659]	108.3
CCn1cnc2c(N3CCCS3(=O)=O)cc(C(=O)N[C@@H](Cc3ccccc3)[C@H](O)CNC(C)(C)c3cccc(C(F)(F)F)c3)cc21 [TCMDC-135450]	36.58
Cc1cc(-c2cccc(CNCCc3ccc(Cl)cc3)c2)cnc1N [TCMDC-138091]	14.17
O=C(Nc1ccc(Cl)cc1F)N[C@H]1CCN(CCCCCNC(=O)C2CC2c2ccc(Cl)c(Cl)c2)C1 (stereo partly drawn) [TCMDC-136269]	0.8246
COc1cccc(C(NC(=O)c2ccccc2)c2ccc3cccnc3c2O)c1 (stereo not drawn) [TCMDC-125755]	75.54
Cc1c(-c2cccc(NC(=O)C(C)(C)Oc3ccc(Cl)cc3)c2)nc2ncccn12 [TCMDC-124460]	51.92
CCOc1ccc(-c2nonc2NC(=O)c2ccccc2)cc1OCC [TCMDC-125199]	91.48
COc1cc(C)nc2ccc(NC(=O)c3cc(C(F)(F)F)cc(C(F)(F)F)c3)cc12 [TCMDC-139381]	-62.94

SMILES	% Inhibition [%]
Cc1cc(N[C@@H](Cc2ccccc2)C(=O)NCCOc2ccccc2)nc(NCc2ccccc2C)n1 [TCMDC-134906]	-0.6796
CC(=O)Nc1nc(C(=O)Nc2cccc(-c3ccc(-c4nc5ccccc5[nH]4)cc3)c2)cs1 [TCMDC-137127]	61.93
CCOc1ccc(Br)cc1/C=C/C(=O)Nc1ccc2c(c1)CCCN(C)C2 [TCMDC-134049]	5.79
COCCN(C)CCCOc1cc2c(cc1OC)ncn2-c1cc(OCc2ccccc2C(F)(F)F)c(C(N)=O)s1 [TCMDC-135214]	33.23
CCOc1ccc2nc3cc([N+](=O)[O-])ccc3c(N)c2c1 [TCMDC-125852]	122.1
CC(Cc1ccc(OCCCCOc2ccccc2)cc1)NCCc1ccc(Oc2ccccc2)cc1 (stereo not drawn) [TCMDC-140021]	88.65
COc1cc(Cn2ccc3c4c(N)nc(N)nc4ccc32)cc(OC)c1OC [TCMDC-137341]	118.6
NC(=O)c1ccc(NCC(=O)Nc2cccc(-c3cccc(-c4nc5ccc(F)cc5[nH]4)c3)c2)cc1 [TCMDC-132163]	90.29
COc1c(F)ccc2ncc(Cl)c(CCN3CCC(NCc4ccc5c(n4)NC(=O)CS5)CC3)c12 [TCMDC-141955]	54.36
Cc1ccc(-c2noc(COc3ccccc3C(=O)NC3CCCC3)n2)cc1 [TCMDC-124748]	47.39
COc1ccc(-c2ccc(NC(=O)c3cccc(Cl)c3)cc2)cc1CN1CCCC1 [TCMDC-132525]	40.62
CCCCCN1CCCC1CNS(=O)(=O)c1cccc(C(=O)Nc2cccc(C#N)c2)c1 (stereo not drawn) [TCMDC-133690]	-52.73
Oc1ccc2[nH]c(-c3cccs3)nc2c1CN1CCC(N2CCCC2)CC1 [TCMDC-136356]	-12.57
O=C(N[C@@H](CC1CCCCC1)C(=O)NCCc1ccc(Cl)c(Cl)c1)c1ccc(O)c(-c2ccc(Cl)c(Cl)c2)c1 [TCMDC-140874]	30.89
c1ccc(C23N=C(Nc4nc5ccccc5[nH]4)NC2(c2ccccc2)NC(Nc2nc4ccccc4[nH]2)=N3)cc1 (stereo not drawn) [TCMDC-139082]	-85.59
CCNc1cc(C(=O)N[C@@H](Cc2ccccc2)[C@H](O)CNC(C)CC(C)C)c(F)c(N2CCCCS2(=O)=O)c1 (stereo partly drawn) [TCMDC-135167]	44.92
O=C(Nc1ccc([N+](=O)[O-])cc1O)Nc1ccccc1Oc1ccccc1 [TCMDC-139010]	-27.06
CN1C(C)(C)CC(NC(=O)c2ccc(-c3nc4ccc(Cl)cc4[nH]3)cc2)CC1(C)C [TCMDC-139262]	-8.23
O=C(C=Cc1ccc(Cl)c(Cl)c1)NCCCCCN1CCC(CCCNC(=O)C2CC2c2ccccc2)CC1 (stereo not drawn) [TCMDC-139572]	-16.95
COc1ccc(-c2nc(NC(=O)Cc3cccc(OC)c3)sc2C)cc1 [TCMDC-124331]	95.1
CCC(C)CN1CCN(c2cc(NC(=O)c3cccs3)ccn2)C(C)C1 (stereo not drawn) [TCMDC-134995]	14.25
COc1cc2nc(-c3ccc(Br)cc3)cc(N)c2cc1OC [TCMDC-138933]	106.9

SMILES	% Inhibition [%]
CC(=O)c1ccc2c(c1)CCN(CCC1CCC(NC(=O)c3cc4ccccc4[nH]3)CC1)CC2 (stereo not drawn) [TCMDC-139776]	-25.73
COC(=O)c1cc(/C(C)=N/Nc2nc3ccccc3[nH]2)ccc1O [TCMDC-139075]	-14.17
O=C1COc2cc(Cl)c(CNC3CCN(CCc4ccnc5c(F)cc(F)cc45)CC3)nc2N1 [TCMDC-141732]	-3.632
COc1ccc(-n2ccnc2SCC(=O)Nc2cc(Cl)ccc2OC)c(OC)c1 [TCMDC-125135]	-9.787
COC(=O)c1ccc(CC(C)NCC(O)c2cccc(I)c2)cc1 (stereo not drawn) [TCMDC-131484]	-10.65
O=C(Nc1cn(-c2ccc(OCc3cccc(F)c3)c(Cl)c2)c2ncncc12)c1ccncc1 [TCMDC-135377]	-11.19
Cc1cccc2[nH]c(-c3cccc(-c4ccc(NC(=O)C5CC(=O)Nc6ccccc65)cc4)c3)nc12 (stereo not drawn) [TCMDC-137098]	-77.35
COCCN1CCN(Cc2ccc(-c3ccc(-c4nc5c(C)cccc5[nH]4)s3)cc2)CC1 [TCMDC-133021]	2.979
CN(C)CCOc1ccc(N2CCN(CCCCNC(=O)c3ccc(/C=C/c4cc(Cl)cc(Cl)c4)cc3)CC2)cc1 [TCMDC-138290]	45.55
COc1ccc2nccc([C@@H](O)CN3CCC(NC(=O)/C=C/c4cc(F)cc(NC(C)=O)c4)CC3)c2c1 [TCMDC-141030]	-4.964
Cc1cccc2c(C(=O)NC3CCN(Cc4ccccc4)CC3)cc(-c3cccnc3)nc12 [TCMDC-124900]	15.64
COc1ccc(Br)cc1/C=C/C(=O)Nc1ccc2c(c1)CCCN(C)C2 [TCMDC-133717]	27.94
O=C(NCCCCCN1CCC(c2c[nH]c3ccccc23)CC1)Nc1ccc(Br)cc1 [TCMDC-139115]	-28.65
CCN1CCC(N2CCC(C(=O)Nc3cccc(-c4cccc(Cl)c4)c3)CC2)CC1 [TCMDC-124650]	24.3
COc1ccc2nc(C)cc(NCc3cccc4ccccc34)c2c1.Cl [TCMDC-138974]	-17.8
CN(C)CCOc1cc(NC(=O)Nc2ccc(-c3ccncc3)c3ccccc23)ccc1I [TCMDC-139118]	23.38
CCCCCCN=C(N)c1ccc2nc(-c3ccc(O)cc3)[nH]c2c1 [TCMDC-137218]	15.89
Clc1ccc2c(NCCCCCCCCNc3ccnc4cc(Cl)ccc34)ccnc2c1 [TCMDC-137733]	25.46
CCCC/C=C(\Cl)c1ccc(O)c2c1C[C@H]1C[C@H]3[C@H](N(C)C)C(=O)C(C(N)=O)=C(O)[C@@]3(O)C(=O)C1=C2O [TCMDC-138656]	85.94
CN1CCN(Cc2ccc(-c3cc4nccc(Nc5ccc(Oc6ccccc6)cc5)c4cc3Cl)o2)CC1 [TCMDC-138463]	37.01
NC(=O)Nc1ccc2c(Nc3ccc(OCc4ccccc4)cc3)ncnc2c1 [TCMDC-131937]	13.28
Nc1nc(N)c2c(Oc3cccc4ccccc34)cccc2n1 [TCMDC-137739]	-7.537
